Laboratory results from the supplement of paper PMC11732987, “Enantioselective OTUD7B fragment discovery through chemoproteomics screening and high-throughput optimisation” (Communications Chemistry, 2025).

Columns and labels:
Experiment in all cases: log2 ratio of Biotin-Ahx-Ub-VS probe labelling (fragment/DMSO); higher = less target engagement (more negative = stronger competition), active = hit call of the paper (q ≤ 0.05, log2 ratio ≤ -1)
Conditions in all cases: compound concentration: 200 uM; treatment time: 3 h
USP42 = molecular target: T1, USP42 (UniProt Q9H9J4)
T1 sequence (whole entry): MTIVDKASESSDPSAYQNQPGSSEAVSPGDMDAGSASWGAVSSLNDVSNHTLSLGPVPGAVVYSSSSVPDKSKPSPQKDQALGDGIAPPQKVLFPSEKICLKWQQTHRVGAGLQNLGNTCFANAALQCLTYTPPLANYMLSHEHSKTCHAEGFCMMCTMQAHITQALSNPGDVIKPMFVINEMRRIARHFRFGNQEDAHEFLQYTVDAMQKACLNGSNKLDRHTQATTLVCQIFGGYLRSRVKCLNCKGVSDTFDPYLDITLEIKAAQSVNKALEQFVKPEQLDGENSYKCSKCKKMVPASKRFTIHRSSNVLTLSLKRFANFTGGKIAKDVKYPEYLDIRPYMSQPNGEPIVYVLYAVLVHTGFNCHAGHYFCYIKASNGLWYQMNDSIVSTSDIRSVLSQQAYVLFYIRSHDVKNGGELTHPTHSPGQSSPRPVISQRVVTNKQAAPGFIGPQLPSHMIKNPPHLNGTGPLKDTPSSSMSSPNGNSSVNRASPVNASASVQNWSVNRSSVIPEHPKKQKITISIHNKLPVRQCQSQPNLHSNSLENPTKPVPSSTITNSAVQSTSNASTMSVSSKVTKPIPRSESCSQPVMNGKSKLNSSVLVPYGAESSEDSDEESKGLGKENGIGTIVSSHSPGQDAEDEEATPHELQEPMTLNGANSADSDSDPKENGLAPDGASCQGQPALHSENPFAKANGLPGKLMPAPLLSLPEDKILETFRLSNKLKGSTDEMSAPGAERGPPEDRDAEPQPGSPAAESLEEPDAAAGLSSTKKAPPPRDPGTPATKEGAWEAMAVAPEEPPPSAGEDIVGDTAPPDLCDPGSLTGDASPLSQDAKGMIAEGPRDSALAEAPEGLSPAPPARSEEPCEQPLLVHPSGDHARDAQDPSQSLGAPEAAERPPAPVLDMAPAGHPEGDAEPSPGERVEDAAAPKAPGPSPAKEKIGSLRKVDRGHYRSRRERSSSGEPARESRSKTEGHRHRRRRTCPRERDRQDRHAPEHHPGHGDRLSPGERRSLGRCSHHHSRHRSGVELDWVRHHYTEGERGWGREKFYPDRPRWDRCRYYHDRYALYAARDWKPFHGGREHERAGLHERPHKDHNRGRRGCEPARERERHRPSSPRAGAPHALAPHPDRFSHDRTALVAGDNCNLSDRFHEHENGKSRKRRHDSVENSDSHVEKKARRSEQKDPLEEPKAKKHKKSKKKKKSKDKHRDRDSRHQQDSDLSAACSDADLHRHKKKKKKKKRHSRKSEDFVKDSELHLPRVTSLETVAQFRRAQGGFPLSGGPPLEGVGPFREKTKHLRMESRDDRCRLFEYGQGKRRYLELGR
Outline: (§1)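 Global-median-normalised Spectronaut label-free quantities were compared by unpaired t-test, and values are average log2 ratios of fragment over vehicle. Only proteins with ≥2 unique peptides were used. HEK293T lysate (495 µg per sample) was treated in triplicate with fragment at 200 µM or vehicle for 3 h and then with Biotin-Ahx-Ub-VS at 0.5 µM final for 1 h. Labelled DUBs were then NeutrAvidin-enriched, digested with LysC and trypsin, and run by diaPASEF LC-MS/MS.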

USP46 = USP46 (UniProt P62068)
Outline: as §1

USP47 = molecular target: T2, USP47 (UniProt Q96K76)
T2 sequence (whole entry): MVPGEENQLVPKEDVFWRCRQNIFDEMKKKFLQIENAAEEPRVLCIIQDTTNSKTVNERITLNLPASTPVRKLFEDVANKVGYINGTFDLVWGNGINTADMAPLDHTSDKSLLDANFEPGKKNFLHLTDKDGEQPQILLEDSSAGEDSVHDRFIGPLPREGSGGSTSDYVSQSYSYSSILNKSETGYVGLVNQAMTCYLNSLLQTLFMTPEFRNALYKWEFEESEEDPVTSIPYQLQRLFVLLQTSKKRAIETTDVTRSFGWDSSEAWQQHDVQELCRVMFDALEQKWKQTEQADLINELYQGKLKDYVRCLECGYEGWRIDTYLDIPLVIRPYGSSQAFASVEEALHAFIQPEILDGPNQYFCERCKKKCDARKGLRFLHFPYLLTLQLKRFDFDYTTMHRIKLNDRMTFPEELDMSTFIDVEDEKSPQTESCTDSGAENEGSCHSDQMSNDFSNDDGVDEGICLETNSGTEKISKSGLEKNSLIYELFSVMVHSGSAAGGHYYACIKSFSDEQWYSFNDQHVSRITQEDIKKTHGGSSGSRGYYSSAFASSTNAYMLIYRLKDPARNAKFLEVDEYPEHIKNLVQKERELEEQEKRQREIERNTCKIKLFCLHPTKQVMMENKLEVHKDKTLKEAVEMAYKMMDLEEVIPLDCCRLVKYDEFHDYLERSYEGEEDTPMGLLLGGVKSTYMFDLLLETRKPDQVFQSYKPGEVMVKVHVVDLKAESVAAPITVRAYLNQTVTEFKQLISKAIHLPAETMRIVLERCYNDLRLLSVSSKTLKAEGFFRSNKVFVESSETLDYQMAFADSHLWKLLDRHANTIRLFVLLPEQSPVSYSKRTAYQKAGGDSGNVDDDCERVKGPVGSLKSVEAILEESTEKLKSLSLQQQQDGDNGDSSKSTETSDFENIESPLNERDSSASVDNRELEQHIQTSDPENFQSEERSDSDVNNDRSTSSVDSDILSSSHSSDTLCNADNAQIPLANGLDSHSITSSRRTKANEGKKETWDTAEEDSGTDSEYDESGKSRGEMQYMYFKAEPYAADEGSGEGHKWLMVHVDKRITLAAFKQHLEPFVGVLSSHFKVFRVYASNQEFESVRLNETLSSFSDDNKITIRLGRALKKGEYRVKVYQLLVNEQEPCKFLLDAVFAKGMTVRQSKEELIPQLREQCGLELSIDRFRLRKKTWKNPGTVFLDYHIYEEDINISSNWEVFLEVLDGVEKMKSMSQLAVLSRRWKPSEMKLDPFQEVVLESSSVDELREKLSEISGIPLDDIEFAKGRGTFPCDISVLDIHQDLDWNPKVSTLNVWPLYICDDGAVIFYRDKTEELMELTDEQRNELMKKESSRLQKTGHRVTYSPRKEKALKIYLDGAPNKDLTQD
Outline: as §1

USP48 = molecular target: T3, USP48 (UniProt Q86UV5)
T3 sequence (whole entry): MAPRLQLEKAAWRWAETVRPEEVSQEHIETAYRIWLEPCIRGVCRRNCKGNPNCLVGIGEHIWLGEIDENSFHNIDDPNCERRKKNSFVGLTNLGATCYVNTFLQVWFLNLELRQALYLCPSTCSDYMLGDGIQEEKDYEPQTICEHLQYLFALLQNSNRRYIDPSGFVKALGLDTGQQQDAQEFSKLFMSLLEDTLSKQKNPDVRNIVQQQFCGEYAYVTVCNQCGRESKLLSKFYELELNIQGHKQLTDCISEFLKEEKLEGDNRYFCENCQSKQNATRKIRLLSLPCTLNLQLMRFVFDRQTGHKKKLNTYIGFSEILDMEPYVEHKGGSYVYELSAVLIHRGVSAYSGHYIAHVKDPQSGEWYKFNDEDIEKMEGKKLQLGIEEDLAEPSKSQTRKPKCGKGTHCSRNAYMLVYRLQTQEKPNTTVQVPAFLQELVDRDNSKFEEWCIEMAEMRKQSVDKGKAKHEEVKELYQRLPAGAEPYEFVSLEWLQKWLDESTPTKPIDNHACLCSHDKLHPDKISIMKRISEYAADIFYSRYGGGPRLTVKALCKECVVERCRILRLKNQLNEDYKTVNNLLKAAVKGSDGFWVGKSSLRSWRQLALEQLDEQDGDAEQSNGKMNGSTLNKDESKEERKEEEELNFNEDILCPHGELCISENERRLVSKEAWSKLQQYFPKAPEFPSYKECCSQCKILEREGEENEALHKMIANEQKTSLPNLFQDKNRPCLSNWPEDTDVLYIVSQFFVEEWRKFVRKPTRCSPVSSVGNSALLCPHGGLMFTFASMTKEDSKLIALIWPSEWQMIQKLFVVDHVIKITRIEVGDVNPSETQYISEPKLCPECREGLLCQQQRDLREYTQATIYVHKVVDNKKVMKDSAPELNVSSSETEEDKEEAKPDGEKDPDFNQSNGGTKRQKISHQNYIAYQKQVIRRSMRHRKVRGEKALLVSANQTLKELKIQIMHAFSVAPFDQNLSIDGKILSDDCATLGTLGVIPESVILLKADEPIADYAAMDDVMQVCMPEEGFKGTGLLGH
Outline: as §1

USP5 = molecular target: T4, USP5 (UniProt P45974)
T4 sequence (whole entry): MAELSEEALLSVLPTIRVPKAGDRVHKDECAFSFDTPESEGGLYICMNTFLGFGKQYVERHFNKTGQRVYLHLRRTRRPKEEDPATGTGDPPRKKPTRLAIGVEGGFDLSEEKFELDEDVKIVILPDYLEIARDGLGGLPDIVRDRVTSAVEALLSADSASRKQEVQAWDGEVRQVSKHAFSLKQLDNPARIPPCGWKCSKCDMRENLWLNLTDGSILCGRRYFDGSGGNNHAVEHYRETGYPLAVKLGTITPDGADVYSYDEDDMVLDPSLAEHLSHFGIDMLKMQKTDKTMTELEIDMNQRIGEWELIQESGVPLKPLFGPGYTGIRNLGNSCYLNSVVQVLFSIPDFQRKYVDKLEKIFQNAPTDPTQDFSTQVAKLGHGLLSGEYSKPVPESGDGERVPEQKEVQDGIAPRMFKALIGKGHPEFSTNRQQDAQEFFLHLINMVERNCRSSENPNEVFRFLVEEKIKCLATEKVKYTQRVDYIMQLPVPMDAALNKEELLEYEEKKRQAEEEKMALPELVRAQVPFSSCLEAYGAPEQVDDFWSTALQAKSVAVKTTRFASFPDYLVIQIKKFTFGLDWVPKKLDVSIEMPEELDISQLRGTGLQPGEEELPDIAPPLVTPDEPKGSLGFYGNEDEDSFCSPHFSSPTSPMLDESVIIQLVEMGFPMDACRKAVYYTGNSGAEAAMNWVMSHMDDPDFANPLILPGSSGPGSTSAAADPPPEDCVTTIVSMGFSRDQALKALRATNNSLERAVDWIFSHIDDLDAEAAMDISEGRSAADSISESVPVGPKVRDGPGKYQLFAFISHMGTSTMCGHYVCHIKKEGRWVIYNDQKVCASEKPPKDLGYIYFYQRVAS
Outline: as §1

USP54 = USP54 (UniProt Q70EL1)
Outline: as §1

USP7 = USP7 (UniProt Q93009)
Outline: as §1

USP8 = molecular target: T5, USP8 (UniProt P40818)
T5 sequence (whole entry): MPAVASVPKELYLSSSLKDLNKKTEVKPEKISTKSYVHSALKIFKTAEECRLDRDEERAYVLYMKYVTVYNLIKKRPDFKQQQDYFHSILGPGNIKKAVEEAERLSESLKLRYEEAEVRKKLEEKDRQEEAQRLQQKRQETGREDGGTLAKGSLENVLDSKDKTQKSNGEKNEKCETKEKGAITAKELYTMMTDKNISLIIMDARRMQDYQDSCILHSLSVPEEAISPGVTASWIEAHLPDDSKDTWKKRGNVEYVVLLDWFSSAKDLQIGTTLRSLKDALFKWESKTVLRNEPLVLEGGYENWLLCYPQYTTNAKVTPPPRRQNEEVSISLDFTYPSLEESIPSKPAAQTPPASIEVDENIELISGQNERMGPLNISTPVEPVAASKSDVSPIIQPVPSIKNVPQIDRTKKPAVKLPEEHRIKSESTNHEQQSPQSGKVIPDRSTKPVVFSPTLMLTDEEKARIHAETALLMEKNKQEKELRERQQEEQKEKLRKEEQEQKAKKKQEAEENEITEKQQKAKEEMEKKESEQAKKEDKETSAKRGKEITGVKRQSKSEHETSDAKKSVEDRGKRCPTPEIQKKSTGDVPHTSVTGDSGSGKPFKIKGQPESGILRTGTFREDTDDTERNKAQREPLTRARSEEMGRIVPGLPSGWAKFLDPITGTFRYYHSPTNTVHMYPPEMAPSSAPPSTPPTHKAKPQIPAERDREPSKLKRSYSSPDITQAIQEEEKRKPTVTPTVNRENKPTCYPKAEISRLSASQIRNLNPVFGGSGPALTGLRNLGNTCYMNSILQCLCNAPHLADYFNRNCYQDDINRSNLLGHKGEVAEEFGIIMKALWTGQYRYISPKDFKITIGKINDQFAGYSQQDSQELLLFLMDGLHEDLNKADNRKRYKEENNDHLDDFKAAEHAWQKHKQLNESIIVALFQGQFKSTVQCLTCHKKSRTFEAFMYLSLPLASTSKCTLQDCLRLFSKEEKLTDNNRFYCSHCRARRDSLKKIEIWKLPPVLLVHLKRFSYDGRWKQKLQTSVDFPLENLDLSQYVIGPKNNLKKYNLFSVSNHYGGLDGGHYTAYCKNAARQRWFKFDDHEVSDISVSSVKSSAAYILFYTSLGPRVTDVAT
Outline: as §1

USP9X = USP9X (UniProt Q93008)
Outline: as §1

UniProt O00487 = molecular target: UniProt O00487
Outline: as §1

Measured: log2 ratio of Biotin-Ahx-Ub-VS probe labelling

Chain of USP7 (Q93009 whole entry, looked up): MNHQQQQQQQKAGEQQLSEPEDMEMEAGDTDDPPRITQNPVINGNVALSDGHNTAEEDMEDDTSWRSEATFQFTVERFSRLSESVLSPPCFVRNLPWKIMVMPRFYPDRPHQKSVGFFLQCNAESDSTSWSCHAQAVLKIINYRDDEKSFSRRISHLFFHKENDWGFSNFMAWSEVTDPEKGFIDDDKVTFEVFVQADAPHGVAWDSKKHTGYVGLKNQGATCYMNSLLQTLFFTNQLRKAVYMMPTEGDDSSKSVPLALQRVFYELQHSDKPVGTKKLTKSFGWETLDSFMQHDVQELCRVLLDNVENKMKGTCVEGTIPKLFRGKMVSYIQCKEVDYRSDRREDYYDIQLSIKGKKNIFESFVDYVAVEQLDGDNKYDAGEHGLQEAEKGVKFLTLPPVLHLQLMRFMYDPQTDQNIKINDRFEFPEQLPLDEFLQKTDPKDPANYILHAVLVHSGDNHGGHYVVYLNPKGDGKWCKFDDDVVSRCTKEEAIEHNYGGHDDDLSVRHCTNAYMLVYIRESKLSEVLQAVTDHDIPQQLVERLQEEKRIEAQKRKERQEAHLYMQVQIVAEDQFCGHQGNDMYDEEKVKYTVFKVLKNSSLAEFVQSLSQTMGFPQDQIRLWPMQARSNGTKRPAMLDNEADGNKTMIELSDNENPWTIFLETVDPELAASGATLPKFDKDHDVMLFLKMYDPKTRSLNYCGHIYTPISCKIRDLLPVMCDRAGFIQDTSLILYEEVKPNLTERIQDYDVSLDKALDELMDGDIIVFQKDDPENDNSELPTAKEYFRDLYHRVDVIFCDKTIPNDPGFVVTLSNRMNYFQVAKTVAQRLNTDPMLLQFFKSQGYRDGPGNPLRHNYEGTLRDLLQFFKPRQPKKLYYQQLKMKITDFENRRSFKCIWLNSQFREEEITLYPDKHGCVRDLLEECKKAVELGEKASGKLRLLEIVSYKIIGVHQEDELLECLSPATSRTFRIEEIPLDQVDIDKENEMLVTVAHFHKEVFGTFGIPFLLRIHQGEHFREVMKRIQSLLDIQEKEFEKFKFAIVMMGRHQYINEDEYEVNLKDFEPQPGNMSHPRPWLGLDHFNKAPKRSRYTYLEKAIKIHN
Chain of UniProt O00487 (O00487 whole entry): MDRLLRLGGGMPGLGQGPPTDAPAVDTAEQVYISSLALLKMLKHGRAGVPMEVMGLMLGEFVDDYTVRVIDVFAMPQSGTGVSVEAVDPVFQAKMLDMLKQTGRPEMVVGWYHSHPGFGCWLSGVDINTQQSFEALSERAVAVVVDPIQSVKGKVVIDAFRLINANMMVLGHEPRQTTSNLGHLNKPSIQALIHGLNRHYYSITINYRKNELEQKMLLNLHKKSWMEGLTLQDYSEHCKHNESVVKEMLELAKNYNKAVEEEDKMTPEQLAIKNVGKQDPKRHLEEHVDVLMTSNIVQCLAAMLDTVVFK
Chain of USP9X (Q93008 whole entry): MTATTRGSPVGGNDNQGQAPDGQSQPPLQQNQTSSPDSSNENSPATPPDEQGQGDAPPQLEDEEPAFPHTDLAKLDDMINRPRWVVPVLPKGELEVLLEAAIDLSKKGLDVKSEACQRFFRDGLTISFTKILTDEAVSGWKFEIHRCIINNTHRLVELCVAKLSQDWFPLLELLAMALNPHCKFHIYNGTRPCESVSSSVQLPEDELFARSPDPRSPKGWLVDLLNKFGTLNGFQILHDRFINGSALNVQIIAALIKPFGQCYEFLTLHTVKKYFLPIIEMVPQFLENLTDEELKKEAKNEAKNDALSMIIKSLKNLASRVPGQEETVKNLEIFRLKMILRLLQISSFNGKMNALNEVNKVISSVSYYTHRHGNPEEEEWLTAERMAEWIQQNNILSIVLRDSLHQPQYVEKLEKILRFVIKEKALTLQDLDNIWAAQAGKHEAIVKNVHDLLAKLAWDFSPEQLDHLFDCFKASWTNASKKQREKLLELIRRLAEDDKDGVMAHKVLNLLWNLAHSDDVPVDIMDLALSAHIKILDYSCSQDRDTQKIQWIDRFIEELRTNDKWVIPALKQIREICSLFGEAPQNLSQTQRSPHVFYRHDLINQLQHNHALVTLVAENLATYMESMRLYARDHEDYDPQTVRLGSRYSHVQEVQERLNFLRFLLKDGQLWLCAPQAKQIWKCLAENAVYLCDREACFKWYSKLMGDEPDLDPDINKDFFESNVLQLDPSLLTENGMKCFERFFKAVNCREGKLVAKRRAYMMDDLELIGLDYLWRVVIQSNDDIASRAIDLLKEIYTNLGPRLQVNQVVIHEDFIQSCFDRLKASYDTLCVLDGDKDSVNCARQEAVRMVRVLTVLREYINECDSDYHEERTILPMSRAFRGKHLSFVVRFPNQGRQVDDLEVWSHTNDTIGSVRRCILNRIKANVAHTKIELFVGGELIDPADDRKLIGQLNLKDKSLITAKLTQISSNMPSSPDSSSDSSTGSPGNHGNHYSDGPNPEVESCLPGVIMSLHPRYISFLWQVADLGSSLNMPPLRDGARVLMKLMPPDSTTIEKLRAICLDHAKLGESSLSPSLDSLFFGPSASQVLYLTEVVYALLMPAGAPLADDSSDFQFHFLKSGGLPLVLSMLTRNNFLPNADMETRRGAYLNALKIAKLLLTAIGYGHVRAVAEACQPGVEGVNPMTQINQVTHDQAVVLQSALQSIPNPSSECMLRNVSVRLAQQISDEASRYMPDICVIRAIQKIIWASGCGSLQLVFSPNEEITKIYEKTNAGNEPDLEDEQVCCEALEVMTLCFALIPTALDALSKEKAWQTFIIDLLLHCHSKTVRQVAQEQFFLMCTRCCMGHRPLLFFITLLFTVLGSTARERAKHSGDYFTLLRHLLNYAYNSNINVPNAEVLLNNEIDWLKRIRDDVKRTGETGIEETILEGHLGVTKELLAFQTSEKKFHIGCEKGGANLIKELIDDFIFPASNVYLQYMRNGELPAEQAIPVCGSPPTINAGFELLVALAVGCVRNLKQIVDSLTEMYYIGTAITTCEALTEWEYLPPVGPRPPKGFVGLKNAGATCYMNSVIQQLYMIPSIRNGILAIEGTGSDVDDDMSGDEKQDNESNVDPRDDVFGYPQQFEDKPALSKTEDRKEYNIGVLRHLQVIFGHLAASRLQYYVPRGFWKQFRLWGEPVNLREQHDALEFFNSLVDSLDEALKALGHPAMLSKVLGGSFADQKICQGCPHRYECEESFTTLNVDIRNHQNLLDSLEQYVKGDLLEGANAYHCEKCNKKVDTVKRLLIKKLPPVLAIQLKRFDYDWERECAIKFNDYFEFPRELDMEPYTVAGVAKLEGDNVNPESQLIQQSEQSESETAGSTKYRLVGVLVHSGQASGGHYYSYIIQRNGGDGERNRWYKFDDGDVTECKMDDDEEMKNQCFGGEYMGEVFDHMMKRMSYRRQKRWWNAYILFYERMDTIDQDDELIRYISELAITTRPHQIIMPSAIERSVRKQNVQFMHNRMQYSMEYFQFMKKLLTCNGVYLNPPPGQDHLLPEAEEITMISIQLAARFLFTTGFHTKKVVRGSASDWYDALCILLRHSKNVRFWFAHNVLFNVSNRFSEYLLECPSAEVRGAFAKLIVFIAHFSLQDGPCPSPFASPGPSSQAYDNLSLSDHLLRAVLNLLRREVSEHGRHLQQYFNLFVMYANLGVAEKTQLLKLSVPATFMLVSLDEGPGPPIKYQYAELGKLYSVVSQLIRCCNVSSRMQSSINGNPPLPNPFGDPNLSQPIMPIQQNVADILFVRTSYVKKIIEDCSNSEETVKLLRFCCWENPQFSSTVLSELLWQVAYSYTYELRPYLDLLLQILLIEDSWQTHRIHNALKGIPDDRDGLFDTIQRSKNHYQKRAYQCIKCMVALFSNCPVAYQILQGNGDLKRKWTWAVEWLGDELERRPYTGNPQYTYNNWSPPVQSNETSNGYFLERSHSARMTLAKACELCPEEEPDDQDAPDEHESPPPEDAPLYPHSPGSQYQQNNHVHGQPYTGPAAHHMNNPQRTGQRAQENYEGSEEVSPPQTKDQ
Chain of USP46 (P62068 whole entry): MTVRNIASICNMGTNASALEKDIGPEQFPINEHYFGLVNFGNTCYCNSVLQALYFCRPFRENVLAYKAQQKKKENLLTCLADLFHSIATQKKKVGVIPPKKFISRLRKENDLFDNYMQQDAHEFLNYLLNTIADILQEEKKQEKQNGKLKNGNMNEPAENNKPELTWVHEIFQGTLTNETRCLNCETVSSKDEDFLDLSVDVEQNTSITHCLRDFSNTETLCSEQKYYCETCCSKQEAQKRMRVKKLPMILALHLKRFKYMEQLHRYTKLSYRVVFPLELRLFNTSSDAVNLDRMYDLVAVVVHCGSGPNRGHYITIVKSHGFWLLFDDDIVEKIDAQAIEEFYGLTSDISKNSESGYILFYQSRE

Cc1cc(Cl)ccc1NC(=O)CCl
inactive: USP42 -0.0727 | USP46 -0.0701 | USP47 -0.176 | USP48 -0.173 | USP5 -0.0552 | USP54 -0.075 | USP7 -0.304 | USP8 0.0468 | USP9X -0.0827 | UniProt O00487 -0.165
